Activity calls are given as the source filed them.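 The calls were made as follows: active = AC50 at most tenfold above the top tested concentration; inconclusive = flat fit with 30 to 70% activity, or a poor fit; inactive = AC50 over tenfold above the top dose.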
Assay: yeast HDAC inhibitors, dose response, mechanism study for Sdo1 growth activator project, cell lysate, fluorescence, yeast nuclear extract (AID 463208)
Conditions: yeast nuclear extract HDAC activity, fluorogenic substrate

SMILES	AC50
COc1ccc(-c2c(C)sc(NC(=O)c3ccnn3C)c2C#N)cc1	> 50 µM (inactive)
O=C(COC(=O)Cc1ccsc1)Nc1ccccc1	> 50 µM (inactive)
O=C(O)CCCn1nc(C(F)(F)F)c2c1CCCCC2	> 50 µM (inactive)
O=C(Nc1cccc(Cl)c1)c1ccc(NCC2CCCO2)c([N+](=O)[O-])c1 (stereo not drawn)	> 50 µM (inactive)
CC(C)C(C(=O)Nc1cccnc1)N1C(=O)c2ccccc2C1=O (stereo not drawn)	> 50 µM (inactive)
Cc1sc(NC(=O)c2ccnn2C)c(C#N)c1-c1ccccc1	> 50 µM (inactive)
O=C(Nc1ccccc1)c1ccc(NCC2CCCO2)c([N+](=O)[O-])c1 (stereo not drawn)	> 50 µM (inactive)
Cc1c(/C=N/NC(=O)c2cccc(F)c2)cnn1C	> 50 µM (inactive)
O=C(COC(=O)Cc1cccs1)Nc1ccccc1	> 50 µM (inactive)
O=C(CSc1nc(-c2ccco2)cc(C(F)(F)F)n1)NCc1cccs1	> 50 µM (inactive)
CC(/C=C/C(=O)NO)=C\[C@@H](C)C(=O)c1ccc(N(C)C)cc1	< 0.00075 µM (active)
Cc1nc(CS(=O)(=O)c2ccccc2)cc(N2CCOCC2)n1	> 50 µM (inactive)
Cc1ccc(Cn2c(CN3CC(C)OC(C)C3)nc3c2c(=O)n(C)c(=O)n3C)cc1 (stereo not drawn)	> 50 µM (inactive)
COc1ccc(-c2nc3ccccc3o2)cc1NC(=O)c1ccc(Br)o1	> 50 µM (inactive)
Cn1c(=O)[nH]c(=O)c2c1nc(Sc1nc3ccccc3[nH]1)n2Cc1ccccc1	> 50 µM (inactive)
CCOc1ccc(C(=O)NC(=S)NCc2cccnc2)cc1	> 50 µM (inactive)
CCOc1cccc(C(=O)NC(=S)NCc2cccnc2)c1	> 50 µM (inactive)
CC(C(=O)Nc1cccnc1)N1C(=O)c2ccccc2C1=O (stereo not drawn)	> 50 µM (inactive)
CC(=O)N(C1CCCCC1)C1C(=O)C(=O)c2ccccc2C1=O (stereo not drawn)	> 50 µM (inactive)
CCN(CC)CCCNC(=O)C1CCNCC1	> 50 µM (inactive)
CCSc1nnc([C@H](CCSC)NC(=O)OC(C)(C)C)o1	> 50 µM (inactive)
COc1ccc(-c2nc3ccccc3s2)cc1NC(=O)c1ccc(Br)o1	> 50 µM (inactive)
CN(C)CCCNC(=O)C1CCNCC1	> 50 µM (inactive)

Reference: PubChem BioAssay AID463208 (Broad Institute, 2010)
